This note sets out measurements from PubChem BioAssay (Tox21).

The structures appear in SMILES notation. Inconclusive results are not listed. The source made the active and inactive calls. Unless noted, calls follow the shape of the dose curve; as a rule, active = well fitted curve in the direction sought with a large enough effect in the repeat runs; inconclusive = weak or mixed curves; inactive = no such curve, though single readings can be large; an effect the other way counts as inactive or inconclusive.

Assay [1] in a line: qHTS assay for small molecules that induce genotoxicity in human embryonic kidney cells expressing luciferase-tagged ATAD5 (AID 651632). Also: nearly all actives have a fitted effect of over 15% in size. In outline:
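ATAD5-luc HEK293T, 2,000 cells/well; cpd or DMSO pin-transferred; 16 hr, 37C/5% CO2; Amplite 30 min RT; luminescence.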
Background: qHTS replaces the single test concentration by a dilution series.

Assay [2] is described as follows: qHTS assay for small molecule agonists of the p53 signaling pathway - cell viability (AID 651633; calls by dose curve;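 also: p53RE-bla HCT reporter cells with a stable beta-lactamase p53 reporter; series mostly up to about 83 µM; nearly all actives have a fitted effect of over 30% in size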). Summed up:
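p53RE-bla cells were treated with compound for 16 hours at 37 C. Cytotoxicity was then measured as CellTiter-Glo luminescence after 30 min at room temperature.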

Assay [3] can be described thus: qHTS assay for small molecule disruptors of the mitochondrial membrane potential - cell viability (AID 720634; calls by dose curve;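 also: human HepG2 liver cancer cells; series mostly up to about 83 µM; nearly all actives have a fitted effect of over 20% in size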). In outline:
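Cells: HepG2, 2,000/well, attached overnight. Compound 1 hr, 37 C/5% CO2. +m-MPI dye, +CellTiter-Glo 30 min RT. Readout: luminescence (ATP).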

Assay [4] can be described thus: qHTS assay to test for compound auto fluorescence at 535 nm (green) in HepG2 cells (AID 720675).
Assay [5] can be described thus: qHTS assay to test for compound auto fluorescence at 460 nm (blue) in HEK293 cells (AID 720678). In outline:
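Cells were seeded and left to adhere for 4-5 hr at 37C. Compounds were then pin-transferred. After an overnight incubation at 37C under 5% CO2, intrinsic fluorescence at 405/460 nm was measured and referenced to triamterene.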

Assay [6] can be described thus: qHTS assay to test for compound auto fluorescence at 590 nm (red) in HEK293 cells (AID 720679). Summed up:
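Each well held 2,000 HEK293 cells in medium containing 10% dialyzed FBS. Following 4-5 hr attachment at 37C, 23 nL test compound or DMSO was added; plates sat overnight, and red fluorescence (540/590nm) was recorded.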

The nature of assay [7]: qHTS assay to test for compound auto fluorescence at 460 nm (blue) in HEK293 cell free culture (AID 720681). Summed up: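 Compounds were added to cell-free DMEM with 10% FBS and fluorescence read directly. The blue channel used 405 nm excitation and 460 nm emission, with triamterene as the reference fluorophore.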
Assay [8] is described as follows: qHTS assay to test for compound auto fluorescence at 535 nm (green) in HEK293 cell free culture (AID 720682). Summed up:
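Green-label autofluorescence (485 nm excitation, 535 nm emission) measured on compound added to cell-free culture medium (DMEM, 10% FBS). Output is expressed relative to fluorescein.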

The nature of assay [9]: qHTS assay to test for compound auto fluorescence at 590 nm (red) in HepG2 cell free culture (AID 720684). Summed up:
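Compound was pinned into wells holding MEM with 10% FBS and no cells, and red fluorescence was read at Ex/Em 540/590 nm. Signal is expressed as auto fluorescence equivalency relative to Rose Bengal sodium.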

Assay [10] can be described thus: qHTS assay to test for compound auto fluorescence at 460 nm (blue) in HepG2 cell free culture (AID 720685). Summed up:
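Compound (23 nL) or DMSO pinned into cell-free MEM with 10% FBS; blue fluorescence read at 405/460 nm excitation/emission, expressed as auto-fluorescence equivalency to triamterene.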

The nature of assay [11]: qHTS assay to test for compound auto fluorescence at 535 nm (green) in HepG2 cell free culture (AID 720686).
A short description of assay [12]: qHTS assay to test for compound auto fluorescence at 460 nm (blue) in HepG2 cells (AID 720687). In outline: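 HepG2 cells in MEM with 10% FBS, attached overnight at 37 C, were exposed to compound or DMSO for 1 hr at 37 C, 5% CO2. Blue fluorescence was read at 405/460 nm, with triamterene as reference fluorophore.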
A short description of assay [13]: qHTS assay for identifying genotoxic compounds that show differential cytotoxicity against isogenic chicken DT40 cell lines with known DNA damage response pathways - Rad54/Ku70 mutant cell line (AID 743015). Also: nearly all actives have a fitted effect of over 60% in size. Also: potency is read from the fitted curve at half-maximal effect.
Assay [14] in a line: qHTS assay to identify small molecule antagonists of the androgen receptor (AR) signaling pathway - cell viability counter screen (AID 743033; also: nearly all actives have a fitted effect of over 45% in size).
A short description of assay [15]: qHTS assay to identify small molecule antagonists of the androgen receptor (AR) signaling pathway using the MDA cell line - cell viability counter screen (AID 743041; also: nearly all actives have a fitted effect of over 45% in size). Summed up:
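MDA-kb2 AR-luc cells (MMTV-luciferase, AR/GR responsive) treated with compounds plus R1881 agonist for 16 h at 37C. CellTiter-Fluor added at 15.5 h; fluorescence read after 30 min in the same wells.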

Assay [16] in a line: qHTS assay to identify small molecule antagonists of the estrogen receptor alpha (ER-alpha) signaling pathway - cell viability counter screen (AID 743074; calls by dose curve;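 also: HEK293 cells carrying ER-alpha-UAS-bla reporter stimulated with 17beta-estradiol; nearly all actives have a fitted effect of over 45% in size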).
In assay [17] the target is Aromatase (Homo sapiens) (UniProt P11511). Briefly: qHTS assay to identify aromatase inhibitors (AID 743083). Also: series mostly up to about 70 µM; nearly all actives have a fitted effect of over 55% in size.
Assay [18] can be described thus: qHTS assay to identify aromatase inhibitors - cell viability counter screen (AID 743084).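 Also: cells stimulated with testosterone during compound exposure; nearly all actives have a fitted effect of over 55% in size.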
In assay [19] the target is Aryl hydrocarbon receptor (Homo sapiens) (UniProt P35869). The assay can be described thus: qHTS assay to identify small molecule that activate the aryl hydrocarbon receptor (AhR) signaling pathway (AID 743085).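 Also: HG2L7.5c1 human HepG2 liver cells with stably integrated DRE-driven firefly reporter; series mostly up to about 70 µM; nearly all actives have a fitted effect of over 15% in size.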 Summed up:
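HepG2 cells stably carrying a 20-DRE firefly luciferase reporter (HG2L7.5c1) treated with compound for 24 hr at 37C. Luciferase read by ONE-Glo luminescence, with CellTiter-Fluor viability read first.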

Assay [20] is described as follows: qHTS assay for identifying genotoxic compounds that show differential cytotoxicity against isogenic chicken DT40 cell lines with known DNA damage response pathways - wild type cell line (AID 743012). Also: nearly all actives have a fitted effect of over 60% in size. Also: potency is read from the fitted curve at half-maximal effect. Summed up: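 Wild type DT40, 300 cells/well, ~0.5 h settle at 37 C/5% CO2; compounds in DMSO added by pintool; 40 h at 37 C/5% CO2; CellTiter-Glo, 30 min RT; luminescence.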

Aromatase (Homo sapiens), sequence (P11511 whole entry, looked up): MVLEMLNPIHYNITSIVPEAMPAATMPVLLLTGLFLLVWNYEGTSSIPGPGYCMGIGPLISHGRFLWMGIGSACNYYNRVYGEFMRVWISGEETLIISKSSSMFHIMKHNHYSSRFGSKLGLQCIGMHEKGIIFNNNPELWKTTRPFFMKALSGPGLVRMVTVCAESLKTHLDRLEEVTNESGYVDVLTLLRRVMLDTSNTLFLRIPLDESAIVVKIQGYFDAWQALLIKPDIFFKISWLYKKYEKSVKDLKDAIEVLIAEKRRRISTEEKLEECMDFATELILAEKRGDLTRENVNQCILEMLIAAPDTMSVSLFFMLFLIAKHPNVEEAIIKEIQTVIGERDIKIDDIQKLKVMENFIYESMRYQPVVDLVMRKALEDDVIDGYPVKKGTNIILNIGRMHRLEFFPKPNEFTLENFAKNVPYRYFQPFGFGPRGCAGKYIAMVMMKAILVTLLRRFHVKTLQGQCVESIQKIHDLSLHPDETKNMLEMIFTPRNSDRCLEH
Aryl hydrocarbon receptor (Homo sapiens), sequence (P35869 whole entry, looked up): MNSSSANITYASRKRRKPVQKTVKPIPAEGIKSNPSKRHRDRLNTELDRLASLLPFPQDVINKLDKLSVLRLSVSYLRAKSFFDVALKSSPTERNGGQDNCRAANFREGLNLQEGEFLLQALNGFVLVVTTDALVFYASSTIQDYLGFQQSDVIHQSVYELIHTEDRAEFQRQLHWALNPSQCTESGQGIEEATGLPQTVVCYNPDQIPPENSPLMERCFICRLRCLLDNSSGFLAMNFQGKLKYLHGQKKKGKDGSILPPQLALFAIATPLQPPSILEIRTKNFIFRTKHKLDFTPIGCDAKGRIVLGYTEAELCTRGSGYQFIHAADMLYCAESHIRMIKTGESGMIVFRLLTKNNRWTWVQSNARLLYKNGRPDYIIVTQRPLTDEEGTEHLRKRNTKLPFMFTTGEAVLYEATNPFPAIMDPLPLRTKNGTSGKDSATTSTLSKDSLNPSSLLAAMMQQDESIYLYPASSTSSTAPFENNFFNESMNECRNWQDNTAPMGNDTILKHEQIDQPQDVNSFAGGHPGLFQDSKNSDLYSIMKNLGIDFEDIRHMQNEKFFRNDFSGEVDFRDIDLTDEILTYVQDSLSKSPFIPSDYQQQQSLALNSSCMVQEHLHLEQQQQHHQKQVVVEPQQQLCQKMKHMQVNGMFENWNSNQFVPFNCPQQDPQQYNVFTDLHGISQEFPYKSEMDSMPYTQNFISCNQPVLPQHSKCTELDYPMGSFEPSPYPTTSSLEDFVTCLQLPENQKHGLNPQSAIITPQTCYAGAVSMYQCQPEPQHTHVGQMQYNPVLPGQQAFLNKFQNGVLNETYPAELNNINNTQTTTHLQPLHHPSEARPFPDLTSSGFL

`c1ccc2c(c1)Sc1ccccc1N2C[C@@H]1CN2CCC1CC2`: the Potency entry in assay [1], in assay [2], in assay [3], in assay [4], in assay [5] and in [7] was “inactive” throughout. Also, the Potency entry in [8], in assay [10], in assay [11], in assay [12], in assay [13] and in assay [14] was “inactive” in each case. Also, the Potency result in [15], in [16], in [17], in assay [18] and in assay [19] was “inactive” in each case. Further, the outcome in assay [6] and in assay [9] was inactive.

`CCc1cc(OC)c(C[C@@H](C)N)cc1OC`: the Potency result in assay [1], in assay [2], in assay [3], in assay [4], in assay [5] and in assay [7] was “inactive” each time. Further, the Potency result in assay [8], in [10], in [11], in assay [12], in assay [14] and in [16] was “inactive” throughout. Also, the Potency result in [17], in assay [18] and in [19] was “inactive” throughout. Moreover, the outcome in [6] and in [9] was inactive. The Potency is 56.7 µM (active) in [20] and 71.4 µM (active) in assay [13].

Take `CN1CC[C@@]23CCCC[C@@H]2[C@@H]1Cc1ccc(O)cc13`: the Potency result in assay [1], in [2], in [3], in assay [4], in assay [5] and in assay [7] was “inactive” each time. The Potency result in assay [8], in assay [10], in assay [11], in assay [12], in assay [20] and in [13] was “inactive” throughout. In addition, the Potency entry in [15], in [16], in [17], in assay [18] and in [19] was “inactive” throughout. Besides, the result in assay [6] and in [9] was inactive.

As for `C=C[C@H]1CN2CC[C@H]1C[C@H]2[C@H](OC(=O)OCC)c1ccnc2ccc(OC)cc12`, the Potency result in assay [1], in assay [2], in assay [3], in [4], in assay [7] and in [8] was “inactive” each time. In addition, the Potency entry in assay [10], in assay [11], in assay [12], in [13], in assay [14] and in assay [15] was “inactive” each time. The Potency result in assay [17] and in assay [18] was “inactive” throughout. In addition, the call in [6] and in assay [9] was inactive.

`C[C@]12CCC(=O)C[C@@H]1CC[C@@H]1[C@@H]2CC[C@@]2(C)[C@H]1CC[C@]2(C)O`: the Potency entry in [1], in assay [3], in assay [4], in assay [5], in [7] and in assay [8] was “inactive” each time. For the same compound, the Potency entry in assay [10], in [11], in [12], in assay [20], in assay [13] and in assay [14] was “inactive” each time. Also, the Potency entry in assay [15], in assay [16], in assay [17], in assay [18] and in assay [19] was “inactive” each time. Moreover, the result in assay [6] and in assay [9] was inactive.

In the case of `CN[C@@H](C)Cc1ccccc1`, the Potency result in assay [1], in [2], in [3], in assay [4], in [7] and in assay [8] was “inactive” throughout. In addition, the Potency result in assay [10], in assay [11], in assay [12], in assay [20], in assay [13] and in assay [14] was “inactive” in each case. In addition, the Potency result in assay [15], in [16], in [17] and in assay [18] was “inactive” throughout. For the same compound, the call in assay [6] and in [9] was inactive.

For the compound `O=C(NC(=O)c1c(F)cccc1F)Nc1ccc(Cl)c(Oc2ncc(C(F)(F)F)cc2Cl)c1`, the Potency entry in assay [1], in assay [3], in [4], in [5], in [7] and in assay [10] was “inactive” each time. The Potency result in assay [11], in [12], in [14], in assay [15], in [16] and in assay [17] was “inactive” in each case. The Potency entry in assay [18] and in [19] was “inactive” in each case. The compound was classed as inactive in [6] and in assay [9].
